For 8 compounds, composite z-score and z-score results are on record in PubChem BioAssay.

Structures are written as SMILES. Active and inactive are the calls of the source.

For experiment [1], the system named is Wnt5a (protein binding on small-molecule microarray). The experiment can be described thus: small molecules binding Wnt5a protein – biophysical, small-molecule microarray, 635/667 nm fluorescence, primary screen (AID 1142).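 Note: fluorescence read at 667 nm with signal to noise per printed feature.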 The settings on record: 635 nm fluorescence, higher = more signal.
A short description of experiment [2]: ATP-based viability of Huh7 replicon cells – cell-based, CellTiter-Glo luminescence, basal, 48 h, cytotoxicity control for HCV replication inhibitor project, primary screen (AID 1143).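 Note: Huh7 hepatoma cells carrying a hepatitis C replication reporter with no stimulus; test concentration not given here.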 The settings on record: higher = more signal, called active from +8 up or from −8 down.
The nature of experiment [3]: basal CRE-LacZ reporter activity in PC12 – cell-based, unstimulated, primary screen (AID 1145). The conditions noted are these: no forskolin, luminescence, 4.5 h, higher = more signal, called active from +8 up or from −8 down.
A short description of experiment [4]: forskolin-driven CRE-LacZ activity in PC12 – cell-based, CRE-LacZ reporter, forskolin-stimulated, primary screen (AID 1146).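 Note: PC12 cells with 6xCRE LacZ reporter stimulated by forskolin 10 µM; beta-galactosidase reporter signal reflecting CREB driven transcription.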 The conditions noted are these: luminescence, 4.5 h, higher = more signal, called active from +8 up or from −8 down.
Experiment [5] concerns the target Streptavidin (Streptomyces avidinii) (UniProt P22629). The experiment can be described thus: compounds binding control protein streptavidin – biophysical, small-molecule microarray, 635/667 nm fluorescence, artefact control for SMM compound annotation, primary screen (AID 1147).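 Note: signal reflects streptavidin binding to arrayed compounds as a control protein.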 The conditions noted are these: higher = more signal.
The nature of experiment [6]: probe aInhba binding on compound microarray – biochemical, small-molecule microarray, 635/667 nm fluorescence, primary screen (AID 1148).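 Note: score merges 667nm spot fluorescence with signal-to-noise for antibody binding to printed compounds.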 The settings on record: higher = more signal.
Experiment [7] addresses Torsin-1A (Homo sapiens) (UniProt O14656). In words: TOR1A wild-type binding on microarray – cell lysate, small-molecule microarray, lysate, 635/667 nm, primary screen (AID 1149). The settings on record: COS7 hTOR1A-WT lysate, 635 nm fluorescence, higher = more signal.
The target is the same in experiment [8]. In words: torsin A mutant lysate binding on microarrays – cell lysate, small-molecule microarray, COS7 lysate, 635/667 nm fluorescence, primary screen (AID 1150).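 Note: score pools 667 nm emission and signal to noise measuring lysate protein binding.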 The settings on record: COS7 hTOR1A mutant lysate, 635 nm fluorescence, higher = more signal.
In experiment [9] the test system is Sonic hedgehog protein (Shh). In words: Sonic hedgehog microarray binding compounds – biochemical, small-molecule microarray, 635/667 nm fluorescence, primary screen (AID 1151).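 Note: Shh protein binding to compounds spotted on small-molecule microarray slides; score combines spot fluorescence intensity with signal-to-noise across triplicate slides.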 The conditions noted are these: 635 nm fluorescence, higher = more signal.
The nature of experiment [10]: optical density shifts of acrAB sulA E. coli – strain DRC41, OD650, 48 h, E. coli filamentation inducer project, primary screen (AID 1152).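 Note: E. coli MC1000 strain DRC41 lacking acrAB efflux pump and sulA.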 The conditions noted are these: higher = more signal, called active from +8 up or from −8 down.
Experiment [11] can be described thus: probe aLefty1 binding on compound microarray – biochemical, small-molecule microarray, 635/667 nm fluorescence, primary screen (AID 1153).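 Note: score merges spot fluorescence with signal-to-noise ratio from the scanned slide images.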 The conditions noted are these: higher = more signal.
Experiment [12] can be described thus: plasmodial surface anion channel blockers, osmotic lysis – cell-based, P. falciparum Indochina, OD700, 1 h, primary screen (AID 1154). The settings on record: P. falciparum Indochina infected RBC osmotic lysis, higher = more signal, called active from +8 up or from −8 down.
Experiment [13] in a line: plasmodial surface anion channel blockers, osmotic lysis – cell-based, P. falciparum Indochina, OD700, 2 h, primary screen (AID 1155).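 Note: lysis reports solute entry through the parasite surface anion channel PSAC.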 The conditions noted are these: P. falciparum Indochina infected erythrocytes, higher = more signal, called active from +8 up or from −8 down.
The nature of experiment [14]: changes in parasitized red cell lysis, either direction – P. falciparum Indochina, OD700, 3 h, PSAC antagonist project, primary screen (AID 1156). The conditions noted are these: P. falciparum-infected erythrocytes, osmotic lysis, higher = more signal, called active from +8 up or from −8 down.
Experiment [15] can be described thus: plasmodial surface anion channel blockers, osmotic lysis – cell-based, P. falciparum Indochina, OD700, 18 h, primary screen (AID 1157). The settings on record: P. falciparum Indochina infected erythrocytes, osmotic lysis OD700, 18 h; higher = more signal, called active from +8 up or from −8 down.
The nature of experiment [16]: S6 kinase pathway phospho-S6 level changes – cell-based, A549, cytoblot, luminescence, serum-stimulated, primary screen (AID 1158).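 Note: serum-stimulated A549 lung adenocarcinoma cells; signal is phosphorylated S6 detected by cytoblot immunostaining with HRP secondary.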 The settings on record: 5 h, higher = more signal.
Experiment [17] deals with NADPH oxidase 2 (Homo sapiens) (UniProt P04839). The experiment can be described thus: compounds shifting NOX2 Amplex Red fluorescence – cell-based, HEK293-NOX2, PMA-stimulated, NOX inhibitor project, primary screen (AID 1159). Note: test concentration not given here. The settings on record: 45 min, higher = more signal, called active from +8 up or from −8 down.
Experiment [18] addresses NADPH oxidase 4 (Homo sapiens) (UniProt Q9NPH5). The experiment can be described thus: compounds shifting NOX4 Amplex Red fluorescence – cell-based, HEK293-NOX4, tetracycline-induced, NOX inhibitor project, primary screen (AID 1160). The settings on record: HEK293-NOX4, Amplex Red H2O2 fluorescence, 45 min; higher = more signal, called active from +8 up or from −8 down.
Experiment [19] deals with NADPH oxidase 5 (Homo sapiens) (UniProt Q96PH1). The experiment can be described thus: compounds shifting NOX5 Amplex Red fluorescence – cell-based, HEK293-NOX5, NOX inhibitor project, primary screen (AID 1161). The conditions noted are these: HEK293-NOX5, ionomycin, 45 min, higher = more signal.
Experiment [20] is described as follows: compound effects on lung adenocarcinoma cell viability – A549, calcein-AM fluorescence, 48 h, basal, profiling panel (AID 1162). Note: test concentration not given here. The conditions noted are these: higher = more signal.

Chain of NADPH oxidase 5 (Homo sapiens) (Q96PH1 whole entry, looked up): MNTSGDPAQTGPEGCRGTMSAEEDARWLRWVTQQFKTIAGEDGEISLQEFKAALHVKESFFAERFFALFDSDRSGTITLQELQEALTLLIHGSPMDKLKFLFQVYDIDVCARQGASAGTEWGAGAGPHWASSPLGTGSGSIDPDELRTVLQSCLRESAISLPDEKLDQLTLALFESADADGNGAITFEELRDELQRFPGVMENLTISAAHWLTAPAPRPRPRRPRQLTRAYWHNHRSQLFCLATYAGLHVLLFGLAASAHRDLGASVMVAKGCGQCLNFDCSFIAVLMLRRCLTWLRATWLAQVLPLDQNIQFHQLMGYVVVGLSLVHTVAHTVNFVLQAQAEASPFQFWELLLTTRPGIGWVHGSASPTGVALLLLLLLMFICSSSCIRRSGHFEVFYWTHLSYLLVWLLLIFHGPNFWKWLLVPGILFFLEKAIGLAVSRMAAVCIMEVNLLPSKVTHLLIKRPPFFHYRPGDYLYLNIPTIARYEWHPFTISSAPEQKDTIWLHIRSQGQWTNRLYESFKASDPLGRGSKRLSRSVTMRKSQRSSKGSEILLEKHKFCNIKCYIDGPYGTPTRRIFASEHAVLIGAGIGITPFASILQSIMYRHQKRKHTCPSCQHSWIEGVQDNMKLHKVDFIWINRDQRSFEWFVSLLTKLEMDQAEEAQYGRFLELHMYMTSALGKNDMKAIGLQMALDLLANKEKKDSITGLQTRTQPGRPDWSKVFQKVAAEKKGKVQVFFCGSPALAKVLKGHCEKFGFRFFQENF
Chain of Streptavidin (Streptomyces avidinii) (P22629 whole entry, looked up): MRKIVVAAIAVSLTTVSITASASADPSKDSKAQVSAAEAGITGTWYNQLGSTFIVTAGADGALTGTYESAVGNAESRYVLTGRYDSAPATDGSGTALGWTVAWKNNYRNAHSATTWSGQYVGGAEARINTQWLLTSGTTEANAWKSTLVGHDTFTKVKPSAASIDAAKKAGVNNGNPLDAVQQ
Chain of NADPH oxidase 4 (Homo sapiens) (Q9NPH5 whole entry, looked up): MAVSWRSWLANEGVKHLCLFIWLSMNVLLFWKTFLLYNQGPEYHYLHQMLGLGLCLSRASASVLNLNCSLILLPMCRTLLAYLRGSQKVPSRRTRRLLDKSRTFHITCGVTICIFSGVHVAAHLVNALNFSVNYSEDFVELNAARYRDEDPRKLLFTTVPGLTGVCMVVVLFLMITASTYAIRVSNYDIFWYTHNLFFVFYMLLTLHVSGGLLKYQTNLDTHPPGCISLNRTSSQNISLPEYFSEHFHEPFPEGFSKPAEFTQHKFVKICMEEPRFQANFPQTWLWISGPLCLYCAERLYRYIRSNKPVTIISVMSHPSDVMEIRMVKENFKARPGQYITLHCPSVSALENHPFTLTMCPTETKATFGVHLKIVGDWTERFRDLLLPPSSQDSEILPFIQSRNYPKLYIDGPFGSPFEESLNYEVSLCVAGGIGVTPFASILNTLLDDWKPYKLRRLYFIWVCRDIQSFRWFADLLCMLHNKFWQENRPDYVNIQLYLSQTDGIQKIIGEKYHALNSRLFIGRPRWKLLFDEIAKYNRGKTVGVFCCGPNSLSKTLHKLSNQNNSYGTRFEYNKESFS
Chain of NADPH oxidase 2 (Homo sapiens) (P04839 whole entry, looked up): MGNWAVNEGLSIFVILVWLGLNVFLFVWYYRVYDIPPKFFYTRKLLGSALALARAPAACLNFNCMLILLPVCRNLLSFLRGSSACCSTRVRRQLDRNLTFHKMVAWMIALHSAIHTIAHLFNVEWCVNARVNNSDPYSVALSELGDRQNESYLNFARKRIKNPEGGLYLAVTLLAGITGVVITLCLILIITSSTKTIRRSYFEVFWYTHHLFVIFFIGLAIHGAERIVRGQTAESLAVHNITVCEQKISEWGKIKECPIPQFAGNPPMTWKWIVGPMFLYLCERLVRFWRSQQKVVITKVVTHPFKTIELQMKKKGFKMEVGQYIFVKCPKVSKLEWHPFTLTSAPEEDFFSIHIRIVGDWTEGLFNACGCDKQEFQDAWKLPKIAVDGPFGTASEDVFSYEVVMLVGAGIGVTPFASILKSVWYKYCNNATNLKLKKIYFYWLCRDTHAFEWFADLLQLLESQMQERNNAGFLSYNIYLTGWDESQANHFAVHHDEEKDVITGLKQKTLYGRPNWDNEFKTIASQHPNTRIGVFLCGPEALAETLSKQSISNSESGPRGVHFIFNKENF
Chain of Torsin-1A (Homo sapiens) (O14656 whole entry, looked up): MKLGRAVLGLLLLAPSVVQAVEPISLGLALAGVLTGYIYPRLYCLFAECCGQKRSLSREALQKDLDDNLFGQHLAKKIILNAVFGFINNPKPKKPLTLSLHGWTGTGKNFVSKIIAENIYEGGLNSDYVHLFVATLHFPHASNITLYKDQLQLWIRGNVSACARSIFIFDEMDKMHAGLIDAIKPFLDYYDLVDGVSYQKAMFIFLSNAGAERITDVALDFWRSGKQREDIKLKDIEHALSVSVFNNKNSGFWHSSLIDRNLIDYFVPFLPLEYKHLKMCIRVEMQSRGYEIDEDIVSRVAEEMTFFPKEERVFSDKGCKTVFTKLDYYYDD

`CCOC(=O)C[C@H]1[C@H](OC(=O)c2cc3ccccc3oc2=O)[C@@H](NC(=O)c2ccccc2)c2cc(OCCCO)ccc2N1C(=O)Cc1ccc(OC)cc1`: the composite z-score in [1] turned out to be 0.146; in [5], 0.0709; in experiment [6] it was 0.0464; with Torsin-1A (Homo sapiens) [7], 0.151; with Torsin-1A (Homo sapiens) [8], 0.098; in experiment [9], 0.251. Also, the composite z-score in [11] was -0.0051. In addition, the z-score in experiment [2] is -4.64 (inactive); in experiment [3], 8.63 (active); in experiment [4] it was -2.07 (inactive); in [10], 3.12 (inactive); in experiment [12], 3.28 (inactive); in experiment [13] it was -0.825 (inactive). Also, the z-score is 0.076 (inactive) in experiment [14]; -2.29 (inactive) in experiment [15]; 2.39 in experiment [16]; -0.224 (inactive) in [17]; 0.106 (inactive) in [18]; 0.874 in experiment [19]. Moreover, the z-score in [20] was -0.0571.
Take `COc1ccc(/C=C/C(=O)c2cccc(OCC(=O)OC(C)(C)C)c2)cc1`: the composite z-score in experiment [1] was -0.132; in [5], -0.152; in experiment [6] it was -0.363; with Torsin-1A (Homo sapiens) [7], 0.349; in the experiment with Torsin-1A (Homo sapiens) [8], 0.179; in experiment [9] it was -0.139. The composite z-score in experiment [11] is -0.113. In addition, the z-score is -0.385 (inactive) in [2]; 0.622 (inactive) in experiment [3]; -0.588 (inactive) in experiment [4]; 1.42 (inactive) in experiment [10]; 30.9 (active) in experiment [12]; 25.8 (active) in experiment [13]. The z-score in experiment [14] is 0.746 (inactive); in experiment [15] it was 1.41 (inactive); in [16], 0.112; in experiment [17] it was -1.32 (inactive); in [18], 0.197 (inactive); in experiment [19], -3.7. Further, in experiment [20], the z-score was 0.764.
Consider `C=CCN1C(=O)[C@@]2(O[C@@H](CCn3cc(CCO)nn3)[C@H]([Si](C)(C)c3ccc(OC)cc3)[C@H]2C)c2cc(NC(=O)c3ccc(OC)cc3)ccc21`, for which the composite z-score is 0.315 in experiment [1]; 0.441 in [5]; 0.0497 in [6]; 0.558 with Torsin-1A (Homo sapiens) [7]; 0.437 with Torsin-1A (Homo sapiens) [8]; 1.4 in experiment [9]. In [11], this compound returned a composite z-score of 0.0789. The z-score is -2.79 (inactive) in experiment [2]; 12.8 (active) in [3]; -2.29 (inactive) in experiment [4]; 0.596 (inactive) in experiment [10]; 12.1 (active) in [12]; 2.03 (inactive) in [13]. The z-score in experiment [14] was 1.1 (inactive); in experiment [15] it was 0.742 (inactive); in experiment [16], 0.157; in [17], -0.282 (inactive); in [18] it was 1.45 (inactive); in experiment [19] it was 0.367. Also, the z-score in experiment [20] is -0.0183.
Regarding `C=C(COC)C(=O)CC[C@H](OC(=O)c1cccnc1)c1cccc(OCCO)c1`, the composite z-score in experiment [1] is 1; in experiment [5], -0.347; in experiment [6] it was 0.345; with Torsin-1A (Homo sapiens) [7], 2.35; with Torsin-1A (Homo sapiens) [8], 0.0556; in experiment [9], 2.06. In experiment [11], this compound yielded a composite z-score of 0.75. Also, the z-score in [2] was -0.365 (inactive); in [3] it was 6.86 (inactive); in [4] it was 0.309 (inactive); in experiment [10], 1.05 (inactive); in experiment [12] it was 10.4 (active); in [13], 1.47 (inactive). Also, the z-score in experiment [14] is 0.934 (inactive); in [15] it was 0.577 (inactive); in [16] it was -0.597; in experiment [17], 0.936 (inactive); in [18] it was 0.743 (inactive); in experiment [19], -1.3. Also, the z-score in [20] was 0.18.
Take `[N-]=[N+]=NCc1ccccc1C[C@@]1(C(=O)NCc2ccccc2)N=C(c2ccc(OCCCO)cc2)O[C@@H]1c1ccccc1`: the composite z-score in [1] was 0.238; in experiment [5] it was 0.229; in experiment [6], -0.025; with Torsin-1A (Homo sapiens) [7] it was 0.0526; in the experiment with Torsin-1A (Homo sapiens) [8] it was 1.48; in [9], -0.353. This compound also yielded a composite z-score in experiment [11] of 0.277. Also, the z-score in experiment [2] is -5.27 (inactive); in experiment [3], 0.596 (inactive); in experiment [4] it was -0.942 (inactive); in experiment [10], 1.75 (inactive); in [12], 21 (active); in experiment [13] it was 5.58 (inactive). Moreover, the z-score in experiment [14] is 1.81 (inactive); in experiment [15], -0.217 (inactive); in experiment [16], 0.969; in experiment [17], 1.2 (inactive); in [18], 0.964 (inactive); in experiment [19], 0.0832. For the same compound, the z-score in experiment [20] was -2.22.
`C[N+](C)(C)CCCCNC(=O)[C@@H]1C[C@@H]2C(=O)NCC(=O)N2[C@@H]1c1cccc(OCCO)c1`: the composite z-score in [1] came out at 0.857; in [5], 0.461; in experiment [6], 0.124; with Torsin-1A (Homo sapiens) [7] it was 1.87; in the experiment with Torsin-1A (Homo sapiens) [8], 1.1; in experiment [9], 2.16. For the same compound, the composite z-score in experiment [11] was -0.221. In addition, the z-score was -1.08 (inactive) in [2]; -0.939 (inactive) in experiment [3]; -0.689 (inactive) in [4]; 1.78 (inactive) in experiment [10]; 2.68 (inactive) in experiment [12]; -1.12 (inactive) in experiment [13]. Moreover, the z-score is -2.75 (inactive) in [14]; -1.98 (inactive) in experiment [15]; 0.855 in [16]; -1.42 (inactive) in experiment [17]; -0.57 (inactive) in [18]; 0.766 in experiment [19]. In addition, the z-score in experiment [20] is 1.59.
Take `CC(C)C(CO)N1C(=O)[C@@H]2C3C(=O)OCCC/C=C\[C@H]3OC23C=CCN(C(C)C)C(=O)[C@@H]13` (stereo not given in full): the composite z-score in experiment [1] is -0.0608; in experiment [5], -0.643; in experiment [6] it was 0.0228; with Torsin-1A (Homo sapiens) [7], 0.286; in the experiment with Torsin-1A (Homo sapiens) [8] it was 0.703; in experiment [9], 0.321. The compound further yielded a composite z-score in [11] of -0.142. Also, the z-score in experiment [2] is 0.303 (inactive); in experiment [3] it was 0.333 (inactive); in experiment [4], -1.18 (inactive); in experiment [10], 2.21 (inactive); in [12], -0.0173 (inactive); in [13], -0.96 (inactive). Besides, the z-score in [14] was -0.677 (inactive); in [15], -1.36 (inactive); in experiment [16], 0.225; in [17], 0.914 (inactive); in experiment [18], 0.527 (inactive); in experiment [19], 1.56. For the same compound, in experiment [20], the z-score is 0.136.
Consider `C=CCC(OC(C)=O)[C@@H]1[C@@H](N(Cc2cccc3ccccc23)C(=O)c2cccc3ccccc23)c2cc(OCCCO)ccc2N1C(=O)Cc1ccc(OC)cc1` (stereo not given in full), for which the composite z-score was -0.0589 in experiment [1]; 0.228 in experiment [5]; -0.179 in experiment [6]; -0.0507 in the experiment with Torsin-1A (Homo sapiens) [7]; 0.274 in the experiment with Torsin-1A (Homo sapiens) [8]; 0.234 in experiment [9]. For the same compound, in [11], the composite z-score came to 0.0945. In addition, the z-score in [2] is -3.55 (inactive); in experiment [3], 1.47 (inactive); in experiment [4], -0.876 (inactive); in [10], 2.86 (inactive); in experiment [12], 2.59 (inactive); in [13], -0.227 (inactive). The z-score in [14] was -0.0889 (inactive); in experiment [15] it was -0.618 (inactive); in experiment [16], 1.5; in experiment [17] it was 0.295 (inactive); in experiment [18], -0.783 (inactive); in experiment [19], 1.46. For the same compound, the z-score in [20] was 0.725.
